According to PubChem BioAssay (Tox21):
Inconclusive results are not listed. A call without a number means that no potency is given here. Calls of active or inactive are those of the source. Unless noted, calls follow the shape of the dose curve; as a rule, active = well fitted curve in the direction sought with a large enough effect in the repeat runs; inconclusive = weak or mixed curves; inactive = no such curve, though single readings can be large; an effect the other way counts as inactive or inconclusive.

Assays:
[1] = qHTS assay to identify aromatase inhibitors - cell viability counter screen (AID 743084);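 also: cells stimulated with testosterone during compound exposure; nearly all actives have a fitted effect of over 55% in size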
[2] = target: Aryl hydrocarbon receptor (Homo sapiens) (UniProt P35869); test: qHTS assay to identify small molecule that activate the aryl hydrocarbon receptor (AhR) signaling pathway (AID 743085); also: nearly all actives have a fitted effect of over 15% in size; also: potency is read from the fitted curve at half-maximal effect;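 as to activation: HG2L7.5c1 human HepG2 liver cells with stably integrated DRE-driven firefly reporter; series mostly up to about 70 µM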
Aryl hydrocarbon receptor (Homo sapiens), sequence (P35869 whole entry, looked up): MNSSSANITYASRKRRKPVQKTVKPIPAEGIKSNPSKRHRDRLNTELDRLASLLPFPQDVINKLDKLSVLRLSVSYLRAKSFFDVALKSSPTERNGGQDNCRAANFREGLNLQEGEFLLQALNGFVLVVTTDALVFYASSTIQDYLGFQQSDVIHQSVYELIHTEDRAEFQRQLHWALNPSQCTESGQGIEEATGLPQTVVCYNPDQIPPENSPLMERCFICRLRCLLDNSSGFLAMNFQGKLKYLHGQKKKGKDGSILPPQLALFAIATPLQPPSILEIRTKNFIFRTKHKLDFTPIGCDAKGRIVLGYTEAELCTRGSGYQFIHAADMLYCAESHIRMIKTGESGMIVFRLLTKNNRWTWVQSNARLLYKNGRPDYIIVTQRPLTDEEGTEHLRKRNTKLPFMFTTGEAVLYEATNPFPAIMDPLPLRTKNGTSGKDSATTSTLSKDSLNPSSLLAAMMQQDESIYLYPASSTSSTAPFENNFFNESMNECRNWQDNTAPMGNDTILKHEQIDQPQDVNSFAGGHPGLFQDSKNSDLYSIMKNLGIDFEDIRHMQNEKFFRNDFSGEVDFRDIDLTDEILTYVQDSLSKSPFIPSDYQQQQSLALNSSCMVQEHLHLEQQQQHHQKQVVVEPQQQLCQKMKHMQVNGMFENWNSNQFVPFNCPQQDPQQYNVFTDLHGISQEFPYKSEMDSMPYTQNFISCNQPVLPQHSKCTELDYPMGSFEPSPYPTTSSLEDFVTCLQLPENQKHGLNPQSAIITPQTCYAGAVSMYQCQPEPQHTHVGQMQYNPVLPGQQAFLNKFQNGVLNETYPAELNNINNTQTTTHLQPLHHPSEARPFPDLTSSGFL
How it was run: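 Luminescence read-out: ONE-Glo reagent, 30 min at room temperature, in HG2L7.5c1 HepG2 reporter cells treated 24 h at 37C. Viability was measured beforehand by CellTiter-Fluor fluorescence after 30 min at 37C.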

[3] = qHTS assay to identify small molecule that activate the aryl hydrocarbon receptor (AhR) signaling pathway - cell viability counter screen (AID 743086);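 also: HepG2 liver cells carrying the AhR DRE luciferase reporter; series mostly up to about 70 µM; nearly all actives have a fitted effect of over 45% in size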
How it was run: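 Cytotoxicity counter screen: CellTiter-Fluor signal (30 min, 37 C) in 4000 HepG2 cells/well carrying the DRE-luciferase reporter, following 24 h compound exposure at 37 C.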

[4] = target: Peroxisome proliferator-activated receptor gamma (Homo sapiens) (UniProt P37231); test: qHTS assay to identify small molecule agonists of the peroxisome proliferator-activated receptor gamma (PPARg) signaling pathway (AID 743094; active = well fitted activation curve with a large enough effect in the signal ratio in the repeat runs, not every such curve was filed as active; the % refers to the signal ratio)
Peroxisome proliferator-activated receptor gamma (Homo sapiens), sequence (P37231 whole entry, looked up): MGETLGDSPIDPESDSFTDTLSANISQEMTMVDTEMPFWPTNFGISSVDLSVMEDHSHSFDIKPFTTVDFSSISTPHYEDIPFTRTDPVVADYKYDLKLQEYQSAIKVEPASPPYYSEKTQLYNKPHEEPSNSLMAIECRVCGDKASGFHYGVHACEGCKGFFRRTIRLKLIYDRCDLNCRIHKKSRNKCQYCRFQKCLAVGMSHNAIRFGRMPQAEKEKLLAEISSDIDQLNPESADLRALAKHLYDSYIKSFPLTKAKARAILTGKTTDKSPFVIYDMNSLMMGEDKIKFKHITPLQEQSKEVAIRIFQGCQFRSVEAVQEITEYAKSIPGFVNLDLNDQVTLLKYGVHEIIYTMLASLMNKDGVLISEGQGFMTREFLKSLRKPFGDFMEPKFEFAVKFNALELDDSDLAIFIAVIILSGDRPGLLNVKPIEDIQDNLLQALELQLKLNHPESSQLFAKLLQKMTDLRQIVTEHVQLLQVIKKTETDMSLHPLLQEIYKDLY
How it was run: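 Agonist activity was taken from a beta-lactamase reporter (FRET substrate, 1 h at room temperature) in HEK293H cells carrying a PPARg UAS-bla construct. Compounds in DMSO were incubated 17 h at 37C after a 5 h cell pre-incubation.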

[5] = qHTS assay to identify small molecule antagonists of the peroxisome proliferator-activated receptor gamma (PPARg) signaling pathway - cell viability counter screen (AID 743194); also: nearly all actives have a fitted effect of over 55% in size
How it was run: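 Viability was measured as CellTiter-Glo luminescence in GeneBLAzer PPARg UAS-bla HEK293H cells. These cells had been exposed 17 h at 37 C to compounds together with rosiglitazone at 50 nM final, with the beta-lactamase readout taken in the same wells.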

[6] = qHTS assay for small molecule agonists of the antioxidant response element (ARE) signaling pathway (AID 743202; active = well fitted activation curve with a large enough effect in the signal ratio in the repeat runs, not every such curve was filed as active; the % refers to the signal ratio; also: potency is read from the fitted curve at half-maximal effect)
How it was run: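 After 16 hours of compound treatment at 37 C, HepG2 cells with a stably integrated ARE-driven beta-lactamase reporter were loaded 2 hours at room temperature with LiveBLAzer B/G FRET substrate and fluorescence intensity measured.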

[7] = qHTS assay for small molecule agonists of the antioxidant response element (ARE) signaling pathway - cell viability counter screen (AID 743203; calls by dose curve; also: nearly all actives have a fitted effect of over 55% in size)
How it was run: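 Viability counter screen: CellTiter-Glo luminescence, read after 30 min at room temperature, in ARE-bla HepG2 wells. Compound exposure lasted 16 h at 37C/5% CO2, following a 5 h pre-incubation of the cells after plating.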

[8] = qHTS assay for small molecule activators of the heat shock response signaling pathway - cell viability counter screen (AID 743209); also: nearly all actives have a fitted effect of over 50% in size
How it was run: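 Cytotoxicity counter screen run in the same wells as the heat-shock bla reporter assay: HeLa HSE-bla cells, 5 h compound exposure at 37 C, viability read by CellTiter-Glo luminescence.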

[9] = qHTS assay for small molecule activators of the heat shock response signaling pathway (AID 743210; active = well fitted activation curve with a large enough effect in the signal ratio in the repeat runs, with a control signal flat, not every such curve was filed as active; the % refers to the signal ratio; also: series mostly up to about 63 µM)
How it was run: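 Compound exposure lasted 5 h at 37 C in HeLa cells carrying a heat-shock-element-driven beta-lactamase reporter. Read-out: fluorescence intensity after 2.5 h room-temperature loading with LiveBLAzer B/G FRET substrate.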

[10] = qHTS assay to identify small molecule agonists of the peroxisome proliferator-activated receptor delta (PPARd) signaling pathway - cell viability counter screen (AID 743211); also: nearly all actives have a fitted effect of over 55% in size
How it was run: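 Read-out: CellTiter-Glo luminescence, 30 min RT, measured in the same wells as the beta-lactamase reporter. Cells: GeneBLAzer PPAR delta UAS-bla HEK293H, 3000 cells/well, compound exposure 17 h at 37C.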

[11] = qHTS assay to identify small molecule antagonists of the peroxisome proliferator-activated receptor delta (PPARd) signaling pathway - cell viability counter screen (AID 743213); also: nearly all actives have a fitted effect of over 50% in size
How it was run: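 HEK293H PPARd UAS-bla cells, 5 h pre-incubation, compound + L165041 300 nM final, 17 h 37 C; B/G FRET substrate 2 h RT; then CellTiter-Glo 30 min RT, luminescence.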

[12] = target: Peroxisome proliferator-activated receptor delta (Homo sapiens) (UniProt Q03181); test: qHTS assay to identify small molecule antagonists of the peroxisome proliferator-activated receptor delta (PPARd) signaling pathway (AID 743215; active = well fitted inhibition curve with a large enough effect in the signal ratio in the repeat runs, not every such curve was filed as active; the % refers to the signal ratio;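 also: cells stimulated with agonist L165041 at 300 nM final during compound exposure; series mostly up to about 62 µM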)
Peroxisome proliferator-activated receptor delta (Homo sapiens), sequence (Q03181 whole entry, looked up): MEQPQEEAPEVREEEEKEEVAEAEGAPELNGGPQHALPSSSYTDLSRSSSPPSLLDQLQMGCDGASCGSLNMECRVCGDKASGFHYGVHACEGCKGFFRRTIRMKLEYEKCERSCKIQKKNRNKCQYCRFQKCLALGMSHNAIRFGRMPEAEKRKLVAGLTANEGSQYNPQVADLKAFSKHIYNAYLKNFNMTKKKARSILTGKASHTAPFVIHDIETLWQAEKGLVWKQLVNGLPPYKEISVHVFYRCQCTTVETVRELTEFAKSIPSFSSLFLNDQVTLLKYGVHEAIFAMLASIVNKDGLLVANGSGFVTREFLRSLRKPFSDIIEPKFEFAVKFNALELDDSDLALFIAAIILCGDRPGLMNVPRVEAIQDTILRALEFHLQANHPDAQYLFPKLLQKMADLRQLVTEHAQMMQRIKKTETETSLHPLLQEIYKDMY
How it was run: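 Agonist L165041 (300 nM final) added with compound to PPARd-bla HEK293H UAS-bla reporter cells; 17 h incubation at 37 C. Read-out: LiveBLAzer FRET substrate, 2 h at room temperature, fluorescence intensity.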

[13] = qHTS assay to identify small molecule antagonists of the farnesoid-X-receptor (FXR) signaling pathway - cell viability counter screen (AID 743221; active = well fitted cell-killing curve with a large enough effect in the repeat runs, not every such curve was filed as active; also: nearly all actives have a fitted effect of over 50% in size)
How it was run: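 HEK 293T FXR-bla cells, 5 h pre-incubation; compound + CDCA 50 uM final, 16 h, 37 C; beta-lactamase FRET read first, then CellTiter-Glo luminescence, 30 min RT.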

[14] = target: Vitamin D3 receptor (Homo sapiens) (UniProt P11473); test: qHTS assay to identify small molecule agonists of the vitamin D receptor (VDR) signaling pathway (AID 743222; calls by dose curve)
Vitamin D3 receptor (Homo sapiens), sequence (P11473 whole entry, looked up): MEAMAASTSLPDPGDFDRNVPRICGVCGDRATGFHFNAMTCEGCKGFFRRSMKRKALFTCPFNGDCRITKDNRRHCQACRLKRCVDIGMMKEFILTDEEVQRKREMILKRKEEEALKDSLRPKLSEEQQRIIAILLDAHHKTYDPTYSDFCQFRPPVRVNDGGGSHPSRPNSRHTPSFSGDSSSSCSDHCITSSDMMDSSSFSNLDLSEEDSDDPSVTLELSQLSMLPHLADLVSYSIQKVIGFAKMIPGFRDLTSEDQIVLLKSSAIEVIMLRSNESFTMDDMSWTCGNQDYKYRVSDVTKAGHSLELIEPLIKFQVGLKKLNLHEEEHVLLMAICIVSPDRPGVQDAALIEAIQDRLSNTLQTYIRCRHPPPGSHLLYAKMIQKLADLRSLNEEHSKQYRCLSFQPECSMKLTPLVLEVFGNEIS
How it was run: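 Agonist mode, beta-lactamase reporter: fluorescence from LiveBLAzer B/G FRET substrate (2 h, room temperature) read after 16 h compound treatment at 37 C of VDR-bla cells, which were pre-incubated 4 h after seeding.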

[15] = target: Vitamin D3 receptor (Homo sapiens) (UniProt P11473); test: qHTS assay to identify small molecule antagonists of the vitamin D receptor (VDR) signaling pathway (AID 743223; active = well fitted inhibition curve with a large enough effect in the signal ratio in the repeat runs, not every such curve was filed as active; the % refers to the signal ratio)
How it was run: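 Beta-lactamase reporter read-out: FRET substrate fluorescence after 2 h at room temperature, following 16 h exposure of VDR-bla cells to test compound plus 3 nM (final) 1alpha,25-dihydroxyvitamin D3 agonist at 37C.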

[16] = qHTS assay to identify small molecule agonists of the farnesoid-X-receptor (FXR) signaling pathway - cell viability counter screen (AID 743218); also: nearly all actives have a fitted effect of over 45% in size
How it was run: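 Viability counter screen in the same wells: CellTiter-Glo luminescence, 30 min room-temperature incubation, measured after the beta-lactamase read. Cells were GeneBLAzer FXR-UAS-bla HEK 293T, compound-treated 16 h at 37C.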

[17] = target: Bile acid receptor (Homo sapiens) (UniProt Q96RI1); test: qHTS assay to identify small molecule agonists of the farnesoid-X-receptor (FXR) signaling pathway (AID 743220; active = well fitted activation curve with a large enough effect in the signal ratio in the repeat runs, not every such curve was filed as active; the % refers to the signal ratio)
Bile acid receptor (Homo sapiens), sequence (Q96RI1 whole entry, looked up): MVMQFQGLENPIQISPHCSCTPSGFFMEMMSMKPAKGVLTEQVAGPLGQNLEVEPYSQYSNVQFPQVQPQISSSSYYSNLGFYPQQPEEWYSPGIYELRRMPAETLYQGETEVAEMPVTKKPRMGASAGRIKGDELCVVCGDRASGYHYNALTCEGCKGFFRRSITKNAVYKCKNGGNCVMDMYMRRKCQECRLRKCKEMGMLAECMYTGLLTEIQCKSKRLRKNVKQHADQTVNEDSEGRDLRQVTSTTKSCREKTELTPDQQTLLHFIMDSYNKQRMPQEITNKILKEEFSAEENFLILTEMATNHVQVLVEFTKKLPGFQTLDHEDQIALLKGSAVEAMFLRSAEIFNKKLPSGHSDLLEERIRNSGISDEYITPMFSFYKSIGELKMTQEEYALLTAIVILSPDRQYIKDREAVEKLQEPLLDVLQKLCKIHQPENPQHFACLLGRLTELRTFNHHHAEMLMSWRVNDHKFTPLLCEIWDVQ
How it was run: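 FXR-UAS-bla HEK 293T cells carrying a UAS-driven beta-lactamase reporter were plated for 5 h at 37C/5% CO2, then exposed to DMSO-dissolved Tox21 10K compounds for 16 h at 37C. A LiveBLAzer B/G FRET substrate was loaded for 2 h at room temperature before fluorescence reading.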

[18] = target: Peroxisome proliferator-activated receptor delta (Homo sapiens) (UniProt Q03181); test: qHTS assay to identify small molecule agonists of the peroxisome proliferator-activated receptor delta (PPARd) signaling pathway (AID 743212; calls by dose curve)
How it was run: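 Beta-lactamase reporter readout: a ratiometric FRET signal from the LiveBLAzer substrate after 2 h at room temperature. Compound exposure at 37 °C in PPARδ-bla HEK293H cells driven by an upstream activator sequence.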

[19] = target: Peroxisome proliferator-activated receptor gamma (Homo sapiens) (UniProt P37231); test: qHTS assay to identify small molecule antagonists of the peroxisome proliferator-activated receptor gamma (PPARg) signaling pathway (AID 743191; calls by dose curve; also: series mostly up to about 63 µM; nearly all actives have a fitted effect of over 30% in size)
How it was run: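 Beta-lactamase reporter under UAS control in HEK293H PPARg-bla cells; compound treatment 17 h at 37C. Read-out: fluorescence intensity after 1 h room-temperature incubation with LiveBLAzer B/G FRET substrate.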

[20] = target: Bile acid receptor (Homo sapiens) (UniProt Q96RI1); test: qHTS assay to identify small molecule antagonists of the farnesoid-X-receptor (FXR) signaling pathway (AID 743217; active = well fitted inhibition curve with a large enough effect in the signal ratio in the repeat runs, not every such curve was filed as active; the % refers to the signal ratio)
How it was run: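 Antagonist mode: chenodeoxycholic acid at 50 uM final stimulates a UAS-driven beta-lactamase reporter in HEK 293T FXR-bla cells during 16 h, 37C compound exposure. Read-out is FRET substrate fluorescence after 2 h at room temperature.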

| Compound | Potency [1] | Potency [2] | outcome [3] | Potency [4] | Potency [5] | Potency [6] | Potency [7] | outcome [8] | Potency [9] | Potency [10] | Potency [11] | outcome [12] | outcome [13] | outcome [14] | outcome [15] | Potency [16] | outcome [17] | outcome [18] | Potency [19] | outcome [20] |
| --- | --- | --- | --- | --- | --- | --- | --- | --- | --- | --- | --- | --- | --- | --- | --- | --- | --- | --- | --- | --- |
| O=C(O)[C@@H]1CSCN1 | inactive | inactive | inactive | inactive | inactive | inactive | inactive | inactive | inactive | inactive | inactive | inactive | inactive | inactive | inactive | – | – | – | – | – |
| COc1ccc(Nc2ccc(OC)cc2)cc1 | inactive | inactive | inactive | inactive | inactive | inactive | inactive | inactive | inactive | – | – | – | inactive | inactive | inactive | inactive | inactive | – | – | – |
| C[C@]12CCC(=O)C=C1CC[C@@H]1[C@@H]2CC[C@@]2(C)[C@H]1CC[C@]2(O)C(=O)CO | inactive | inactive | inactive | inactive | inactive | inactive | inactive | inactive | inactive | inactive | inactive | inactive | inactive | inactive | inactive | inactive | – | inactive | – | – |
| N#Cc1ccc(C(c2ccc(C#N)cc2)n2cncn2)cc1 | inactive | inactive | inactive | inactive | – | inactive | – | inactive | inactive | inactive | inactive | inactive | inactive | inactive | inactive | inactive | inactive | – | inactive | inactive |
| Cc1ccc(C=O)s1 | inactive | inactive | inactive | inactive | inactive | inactive | inactive | inactive | – | inactive | inactive | inactive | inactive | inactive | inactive | inactive | – | inactive | – | – |
| CN1CCN(C2=Nc3ccccc3Oc3ccc(Cl)cc32)CC1 | inactive | inactive | inactive | inactive | inactive | inactive | inactive | inactive | inactive | – | – | inactive | – | – | inactive | – | – | – | – | – |
| CC(CNC1CCCCC1)OC(=O)c1ccccc1 (centres undefined) | inactive | inactive | inactive | inactive | inactive | inactive | inactive | inactive | inactive | inactive | inactive | inactive | inactive | – | – | inactive | inactive | – | – | – |
| COc1cc2c(cc1N)oc1ccccc12 | inactive | 31.3 µM (active) | inactive | inactive | – | inactive | – | inactive | – | – | – | inactive | inactive | – | inactive | – | inactive | – | inactive | inactive |
| Cc1cccc(C)c1NC(=O)CN1CCCCCC1 | inactive | inactive | inactive | inactive | inactive | inactive | inactive | inactive | inactive | inactive | inactive | inactive | inactive | inactive | inactive | inactive | – | inactive | – | – |
| Oc1ccccc1F | inactive | inactive | inactive | inactive | inactive | inactive | inactive | inactive | inactive | inactive | inactive | – | inactive | inactive | inactive | inactive | inactive | – | – | inactive |
| COc1ccc(S(=O)(=O)Nc2nnc(CC(C)C)s2)cc1 | inactive | inactive | inactive | inactive | inactive | inactive | inactive | inactive | inactive | inactive | inactive | – | inactive | – | – | – | – | inactive | – | – |
| CCOc1ccc2nc(N)sc2c1 | inactive | 2.15 µM (active) | inactive | inactive | inactive | 48.2 µM (active) | inactive | inactive | inactive | inactive | inactive | – | inactive | – | – | inactive | – | – | – | – |
| CCCCCCCOC(=O)CCC | inactive | inactive | inactive | inactive | inactive | inactive | inactive | inactive | inactive | inactive | – | inactive | inactive | inactive | inactive | inactive | – | inactive | – | – |
| CCCCC(CC)COC(=O)COc1cc(Cl)c(Cl)cc1Cl (centres undefined) | inactive | inactive | inactive | inactive | inactive | inactive | inactive | inactive | inactive | – | inactive | inactive | inactive | – | – | inactive | inactive | inactive | – | inactive |
